According to PubChem BioAssay (NCI):
Compounds without any hit were thinned out: in the full panel of roughly 83,000, 20% have a hit.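 Treatment: one concentration, 48 hours, 96-well format. Scoring: percent growth, with anything below 10 considered active.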 A number with no mark means an inactive call. Calls of active or inactive are those of the source.

How the values were obtained:
Assay in all cases: NCI-60 one-dose screen, 48 h (100 = growth as untreated, 0 = no growth, -100 = all killed)
Settings in all cases: 10 µM unless noted
SR leukemia = test system: SR leukemia
RPMI-8226 leukemia = test system: RPMI-8226 leukemia
OVCAR-8 ovarian = test system: OVCAR-8 ovarian
OVCAR-5 ovarian = test system: OVCAR-5 ovarian
OVCAR-4 ovarian = test system: OVCAR-4 ovarian
SK-OV-3 ovarian = test system: SK-OV-3 ovarian
IGROV1 ovarian = test system: IGROV1 ovarian
OVCAR-3 ovarian = test system: OVCAR-3 ovarian
HS 578T breast = test system: HS 578T breast
NCI/ADR-RES ovarian = test system: NCI/ADR-RES ovarian

SMILES	growth (SR leukemia)	growth (RPMI-8226 leukemia)	growth (OVCAR-8 ovarian)	growth (OVCAR-5 ovarian)	growth (OVCAR-4 ovarian)	growth (SK-OV-3 ovarian)	growth (IGROV1 ovarian)	growth (OVCAR-3 ovarian)	growth (HS 578T breast)	growth (NCI/ADR-RES ovarian)
O=C(C(=O)c1ccc2c(c1)OCO2)c1ccc2c(c1)OCO2	106%	101%	95.3%	109%	99.8%	114%	124%	105%	96.3%	117%
Nc1n[nH]c2ccc([C@@H]3Nc4cc5c(cc4[C@H]4C6CCC(C6)[C@@H]34)C(=O)NC5)cc12 (stereo not given in full)	8.36% (active)	34.6%	21.5%	33.1%	30.7%	42.1%	12.6%	-3.29% (active)	24.5%	69%
CC/C=C\C/C=C\C[C@H]1C/C=C2/C(=O)C=C[C@@H]2C/C=C\CCC(=O)O1	0.464% (active)	-14.6% (active)	7.21% (active)	44.6%	26.7%	40.9%	13.1%	2.66% (active)	43.6%	17.9%
NC(=NC1C2CC3CC(C2)CC1C3)Nc1ccc(I)cc1 (stereo not given)	-10.1% (active)	20.6%	70.1%	38.9%	20.2%	77.6%	4.42% (active)	53.9%	33%	49.5%
COc1cc(-c2nc3ccccc3[nH]2)ccc1OCC(=O)N=Nc1c(O)[nH]c2ccc(Cl)cc12	-26.4% (active)	-39.4% (active)	-70.4% (active)	-26.4% (active)	-92.6% (active)	-13.3% (active)	-53.1% (active)	-97.7% (active)	-60% (active)	89.7%
Nc1ccc(-c2cc3c(Nc4ccc(Oc5cccc(C(F)(F)F)c5)c(Cl)c4)ncnc3s2)cc1	50.4%	53.1%	73.3%	93.4%	77.8%	83%	59.9%	56.6%	83.1%	69.7%
N#Cc1nnn(-c2ccc(S(N)(=O)=O)cc2)c1NC(=O)CCl	96.1%	91.4%	101%	96.6%	103%	96.6%	104%	106%	0.129% (active)	102%
COc1cc(-c2nn(-c3ccc(C(=O)O)cc3)cc2C(=O)O)ccc1O	32.9%	88.2%	73.2%	110%	83.8%	74.3%	81%	42.8%	76.5%	29.7%
O=[N+]([O-])c1ccccc1/C=N\NC(=S)N/N=C/c1ccccc1[N+](=O)[O-]	19%	87.3%	102%	86.4%	98.9%	69.1%	15%	-27% (active)	62.9%	14.4%
CCCc1cc(=O)n2c(C(=O)Nc3cccc(C(=O)OCC)c3)c(C(=O)Nc3ccc(F)cc3)sc2n1	82.4% [30 µM]	57% [30 µM]	-19.2% [30 µM] (active)	71.2% [30 µM]	9.71% [30 µM] (active)	62.2% [30 µM]	42.2% [30 µM]	-4.26% [30 µM] (active)	14.3% [30 µM]	47.3% [30 µM]
O=C(Cc1ccccc1Nc1c(Cl)cccc1Cl)NN1C(=O)/C(=C/c2ccc(Br)cc2)SC1=S	132%	106%	100%	100%	114%	100%	97.7%	109%	96.4%	105%
COc1ccc(-c2cc(-c3ccc(Nc4ccnc5cc(Cl)ccc45)cc3)nc(N3CCOCC3)n2)cc1	-18% (active)	-1.81% (active)	15.3%	135%	-52.1% (active)	101%	103%	2.68% (active)	-11.4% (active)	20.8%
COc1cc(-c2nn(-c3ccc(Br)cc3)cc2C(=O)O)ccc1O	84.1%	95.7%	105%	122%	101%	100%	91.2%	101%	101%	104%
COc1ccc2c(c1)C(=O)/C(=C/c1ccccn1)CC2	7.35% (active)	-10.3% (active)	85.4%	92.1%	83.8%	98%	85.6%	62.1%	98.1%	88.6%
O=C1c2cc3c(cc2-c2c1c1ccc(Cl)cc1c(=O)n2CCCN1CCOCC1)OCO3	4.71% (active)	60.8%	70.9%	109%	91.9%	33.4%	82.6%	86.5%	108%	45.9%
Cc1ccc(C2Oc3ccccc3C3CC(c4cccs4)=NN32)cc1 (stereo not given)	102%	95.3%	99.7%	102%	93.6%	90.1%	80.2%	100%	86.7%	96.6%
Cn1cc(-c2nonc2-c2c[nH]c3ccccc23)c2cccnc21	23.5%	40.8%	47.8%	72.3%	74.5%	41.7%	39.4%	15.2%	36.1%	13%
C=C1C(=O)O[C@H]2[C@H]1CC/C(C=Nc1ccc(C(F)(F)F)cc1N)=C\CC[C@@]1(C)O[C@@H]21	-2.49% (active)	-17% (active)	3.29% (active)	31.5%	23.3%	65.4%	27.7%	-11.1% (active)	7.74% (active)	23.4%
N#Cc1nnn(-c2ccc(S(N)(=O)=O)cc2)c1NCC(=O)c1ccccc1	90.7%	87.5%	91.6%	108%	89.8%	91.9%	99.5%	106%	98.3%	105%
O=C(Nc1ccc(Cl)cc1)c1cc2cc(F)ccc2cc1O	4.79% (active)	-8.91% (active)	8.21% (active)	29.9%	26.4%	-18.7% (active)	42.5%	23%	18.6%	4.6% (active)
CC1SC(c2ccc(N(C)C)cc2)N(NC(=O)C(O)(c2ccccc2)c2ccccc2)C1=O (stereo not given)	90%	60.1%	77.4%	104%	95.7%	97.6%	80.5%	95%	103%	95%
CCOC(=O)c1cc(C(=O)c2ccc(O)c(O)c2)n2ccc(-c3ccn4c(C(=O)c5ccc(O)c(O)c5)cc(C(=O)OCC)c4c3)cc12	62.3%	74.4%	91.4%	121%	86.5%	100%	87.4%	101%	85.8%	102%
Cn1cc(C(=O)c2nc(-c3c[nH]c4ccc(Br)cc34)no2)c2cc(F)ccc21	101%	99.5%	94.6%	99.3%	93.1%	87.9%	61.3%	97.2%	85%	94.1%
CCOC(=O)c1c(CN2CCN(C)CC2)nc2ccc(Cl)cc2c1-c1ccccc1	-2.55% (active)	25.5%	84%	69%	79.4%	90.7%	50.1%	76.8%	61%	68.7%
O=C(O)c1ccc(NC(=O)c2ccc(-c3cccc([N+](=O)[O-])c3)o2)cc1	113%	101%	103%	106%	93.9%	98.8%	92.2%	102%	90.7%	98.5%
CC(=O)Nc1ccc(-n2c(O)c(/C=N/NC(=O)Cc3ccccc3Nc3c(Cl)cccc3Cl)sc2=S)cc1	72.9%	106%	91.7%	114%	105%	111%	96.7%	116%	92.5%	101%
COc1ccc(S(=O)(=O)N2CC3(COC3)C2)cc1NC(=O)c1[nH]c(C)c2c1CCCCC2=O	51.3%	25.8%	54.2%	61.1%	56.6%	39.8%	44%	54.4%	26.7%	91.1%
